Inconclusive results are not listed. Where a call stands in place of a potency, no number is given. Values without a mark were called inactive. Calls of active or inactive are those of the source. Unless noted, calls come from the whole dose curve; as a rule, active = well fitted curve in the direction sought with a large enough effect in the repeat runs; inconclusive = weak or mixed curves; inactive = no such curve, though single readings can be large; an effect the other way counts as inactive or inconclusive.

Assay [1] has as its target Calcium and integrin-binding protein 1 (Homo sapiens) (UniProt Q99828). Kind of assay: Primary qHTS for Identification of Calcium Integrin Binding Protein 1 (CIB1) Competitor (AID 1508620; active = well fitted curve in the direction sought with a large enough effect; an effect the other way counts as inactive or inconclusive;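 note: GST tagged CIB1 binding a fluorescein labelled alphaIIb integrin peptide tracer; top concentration of the series differs between compounds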). Put shortly: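 CIB1-GST (1 uM final) and compound incubated 15 min at room temperature before adding FITC-alphaIIb peptide tracer (100 nM final). Competition for binding read by fluorescence polarization (ex 480, em 540) after another 15 min at room temperature.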
A general note: Quantitative high-throughput screening tests each substance at several concentrations.

For assay [2], the target named is Cytochrome P450 2D6 (Homo sapiens) (UniProt P10635). Kind of assay: Cytochrome P450 family 2 subfamily D member 6 (CYP2D6) small molecule antagonists: luciferase biochemical (cell-free) qHTS assay (AID 1645840). For activity change, negative = inhibition: series mostly up to about 57 µM. Note: nearly all actives have a fitted effect of over 55% in size. Note: potency is the fitted concentration of half-maximal effect. In outline:
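P450-Glo luminescent screen: recombinant CYP2D6 enzyme–proluciferin substrate mix preincubated with compound 10 min at room temperature, then NADPH regeneration added for 1 h at room temperature. Detection reagent added for 20 min; luciferin light read as relative luminescence units.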

Assay [3] has as its target Cytochrome P450 2C9 (Homo sapiens) (UniProt P11712). Kind of assay: Cytochrome P450 family 2 subfamily C member 9 (CYP2C9) small molecule antagonists: luciferase biochemical (cell-free) qHTS assay (AID 1645842). For activity change, negative = inhibition: series mostly up to about 57 µM. Note: nearly all actives have a fitted effect of over 55% in size. Note: potency is the fitted concentration of half-maximal effect. Put shortly:
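Luminescence, after 20 min with luciferin detection reagent, reflected CYP2C9 turnover during a 1 h NADPH-driven reaction at 37C. Enzyme-substrate mix contained 0.4% bovine serum albumin and was preincubated with compound 10 min at room temperature.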

A short description of assay [4]: Primary qHTS for inhibitors of nuclear receptor binding SET domain protein 2 (NSD2) in an RCH-ACV wild type WT cells (2C) (AID 1645877; active = well fitted curve in the direction sought with a large enough effect; an effect the other way counts as inactive or inconclusive; note: nearly all actives have a fitted effect of over 70% in size; note: potency is the fitted concentration of half-maximal effect).
Assay [5] is described as follows: Primary qHTS for inhibitors of nuclear receptor binding SET domain protein 2 (NSD2) in an isogenic RCH-ACV NSD2 p.E1099K mutant (9B) (AID 1645876; active = well fitted curve in the direction sought with a large enough effect; an effect the other way counts as inactive or inconclusive; note: nearly all actives have a fitted effect of over 70% in size; note: potency is the fitted concentration of half-maximal effect).
Assay [6] can be described thus: Primary qHTS for small molecule stabilizers of the endoplasmic reticulum resident proteome: Secreted ER Calcium Modulated Protein (SERCaMP) assay (AID 1508630; active = well fitted curve in the direction sought with a large enough effect; an effect the other way counts as inactive or inconclusive). In outline: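 GLuc-SERCaMP-expressing SH-SY5Y cells, pretreated 16 h with compound, are challenged with thapsigargin to empty ER calcium stores; after 4 h, coelenterazine is added directly to the medium and luminescence is imaged.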

Assay [7] is described as follows: Primary qHTS for inhibitors of La Crosse Virus (LACV) - induced cell death in SH-SY5Y cells (AID 1508616; active = well fitted curve in the direction sought with a large enough effect; an effect the other way counts as inactive or inconclusive;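 note: top concentration of the series differs between compounds; higher means more rescue of cells from virus-induced death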). Put shortly: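 SH-SY5Y cells (6000/well) plated 24 h, then given compounds by pin transfer and LACV at 0.01 MOI for 6 days at 37C. Viability measured by ATPLite luminescence, normalized to infected DMSO and uninfected DMSO.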
The nature of assay [8]: A High-Content qHTS Against Drug Library for the Identification of Small Molecules that Inhibit DYT1 Early Onset Primary Dystonia-Associated Cell Pathology (AID 1645839; calls by dose curve; note: series mostly up to about 46 µM). In outline:
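In this high-content image screen, delE TorsinA mislocalization in inducible Flp-In 293 cells is scored as %pathology, with cell count serving as the counterscreen. Compound exposure lasts 48 h under tetracycline induction in reduced-serum medium.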

Assay [9] has as its target Cytochrome P450 3A4 (Homo sapiens) (UniProt P08684). Nature of the assay: Cytochrome P450 family 3 subfamily A member 4 (CYP3A4) small molecule antagonists: luciferase qHTS assay (AID 1645841). Note: nearly all actives have a fitted effect of over 45% in size. In outline: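 Luminescent CYP3A4 activity readout: compounds plus enzyme-substrate mix 10 min at room temperature, reaction started with NADPH regenerating system for 1 h, stopped with detection reagent, read after 20 min. Ketoconazole served as control.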

Chain of Cytochrome P450 2D6 (Homo sapiens) (P10635 whole entry, looked up): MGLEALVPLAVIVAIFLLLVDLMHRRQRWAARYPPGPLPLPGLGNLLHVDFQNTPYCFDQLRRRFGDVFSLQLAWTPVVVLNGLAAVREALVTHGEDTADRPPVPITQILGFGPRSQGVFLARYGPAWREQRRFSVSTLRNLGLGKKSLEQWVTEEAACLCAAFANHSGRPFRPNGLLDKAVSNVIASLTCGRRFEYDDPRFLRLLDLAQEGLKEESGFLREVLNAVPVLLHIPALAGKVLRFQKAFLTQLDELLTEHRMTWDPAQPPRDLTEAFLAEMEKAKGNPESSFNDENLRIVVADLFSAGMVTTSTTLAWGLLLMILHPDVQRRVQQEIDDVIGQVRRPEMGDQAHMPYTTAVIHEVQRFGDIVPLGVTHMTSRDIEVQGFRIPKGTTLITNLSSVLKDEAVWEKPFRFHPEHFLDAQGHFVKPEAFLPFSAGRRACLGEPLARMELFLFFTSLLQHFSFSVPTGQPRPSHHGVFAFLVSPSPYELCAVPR
Chain of Calcium and integrin-binding protein 1 (Homo sapiens) (Q99828 whole entry, looked up): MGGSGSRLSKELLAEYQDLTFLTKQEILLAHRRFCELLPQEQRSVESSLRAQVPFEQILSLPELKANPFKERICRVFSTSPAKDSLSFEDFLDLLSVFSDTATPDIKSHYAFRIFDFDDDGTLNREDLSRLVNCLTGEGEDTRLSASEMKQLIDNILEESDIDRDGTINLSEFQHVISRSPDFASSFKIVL
Chain of Cytochrome P450 3A4 (Homo sapiens) (P08684 whole entry, looked up): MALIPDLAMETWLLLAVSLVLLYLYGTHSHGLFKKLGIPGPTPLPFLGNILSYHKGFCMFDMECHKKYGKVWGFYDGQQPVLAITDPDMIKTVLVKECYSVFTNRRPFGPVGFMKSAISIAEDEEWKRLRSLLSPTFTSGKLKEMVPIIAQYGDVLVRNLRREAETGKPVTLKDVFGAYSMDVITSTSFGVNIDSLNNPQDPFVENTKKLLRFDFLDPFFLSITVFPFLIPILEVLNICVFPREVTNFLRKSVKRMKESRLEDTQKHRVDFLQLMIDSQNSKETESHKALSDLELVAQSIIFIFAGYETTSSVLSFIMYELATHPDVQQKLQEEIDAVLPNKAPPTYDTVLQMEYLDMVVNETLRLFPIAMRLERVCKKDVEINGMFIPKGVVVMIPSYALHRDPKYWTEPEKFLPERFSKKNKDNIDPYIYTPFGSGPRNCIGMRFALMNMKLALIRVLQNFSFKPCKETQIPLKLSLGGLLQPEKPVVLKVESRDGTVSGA
Chain of Cytochrome P450 2C9 (Homo sapiens) (P11712 whole entry, looked up): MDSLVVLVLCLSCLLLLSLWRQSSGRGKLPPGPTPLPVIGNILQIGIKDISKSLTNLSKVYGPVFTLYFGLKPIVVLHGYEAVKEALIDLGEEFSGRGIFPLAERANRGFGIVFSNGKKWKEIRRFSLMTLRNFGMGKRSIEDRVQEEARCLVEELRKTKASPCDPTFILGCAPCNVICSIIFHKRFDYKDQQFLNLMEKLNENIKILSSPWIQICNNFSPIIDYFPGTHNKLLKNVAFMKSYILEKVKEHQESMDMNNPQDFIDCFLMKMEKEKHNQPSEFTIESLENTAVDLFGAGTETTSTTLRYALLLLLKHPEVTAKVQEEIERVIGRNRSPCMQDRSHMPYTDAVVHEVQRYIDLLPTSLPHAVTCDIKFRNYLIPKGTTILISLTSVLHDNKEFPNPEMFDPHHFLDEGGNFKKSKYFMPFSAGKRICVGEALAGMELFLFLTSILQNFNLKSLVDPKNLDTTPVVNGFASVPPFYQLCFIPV

Consider `CC(C)(C)c1ccc(CN2CCN(C(c3ccccc3)c3ccc(Cl)cc3)CC2)cc1` (configuration not stated), for which the Potency entry in assay [1], in [2], in [3] and in assay [4] was “inactive” throughout.
As to `CO[C@H]1C[C@@H]2CC[C@@H](C)[C@@](O)(O2)C(=O)C(=O)N2CCCC[C@H]2C(=O)O[C@H]([C@H](C)C[C@@H]2CC[C@@H](OC(=O)C(C)(CO)CO)[C@H](OC)C2)CC(=O)[C@H](C)/C=C(\C)[C@@H](O)[C@@H](OC)C(=O)[C@H](C)C[C@H](C)/C=C/C=C/C=C/1C`, the Potency entry in [1] is “inactive”. Besides, the figures for the Potency in assay [5] and in assay [4] were 0.204 µM (active) and 0.574 µM (active), respectively.
On to `CC/C=C\C/C=C\C/C=C\CCCCCCCC(=O)O`, for which, in assay [6], the activity change, negative = inhibition was -26.6% [at 3.88 µM].
Regarding `CC/C=C\C/C=C\C/C=C\C/C=C\C/C=C\C/C=C\CCC(=O)O`, the result in [6] was inactive.
As to `C[C@]12CC[C@@H]3c4ccc(OC(=O)c5ccccc5)cc4CC[C@H]3[C@@H]1CC[C@@H]2O`, the Potency entry in [1], in assay [2] and in assay [4] was “inactive” throughout.
With `CCN1C(=O)NC(c2ccccc2)C1=O` (configuration not stated), the Potency entry in assay [2] was “inactive”.
`O=C(O)CCC(=O)c1ccc(-c2ccccc2)cc1`: the result in [7] and in assay [8] was inactive. Besides, the Potency result in assay [1], in [3], in assay [5] and in [4] was “inactive” in each case.
As to `CO[C@H]1O[C@@H]2O[C@@]3(C)CC[C@H]4[C@H](C)CC[C@@H]([C@H]1C)[C@@]24OO3`, the Potency entry in [2] is “inactive”. Moreover, the Potency in [3] is 39.8 µM (active).
Taken in the same sequence, the figures for `O=C(OC1C[C@@H]2CC3C[C@H](C1)N2CC3=O)c1c[nH]c2ccccc12` (some centres not stated) were 6.74 µM (active) and 16.9 µM (active).
Taken in the same sequence, the figures for `COC(=O)CCC[N+](C)(C)C` were “inactive” and “inactive”.
Taken in the same sequence, the figures for `c1ccc(-n2cnnn2)cc1` were “inactive” and “inactive”.
For `CCOc1ccc(S(=O)(=O)O)c2cccnc12`, the Potency result in assay [2] and in assay [3] was “inactive” throughout.
Take `FCOC(C(F)(F)F)C(F)(F)F`: the Potency entry in assay [2] and in assay [3] was “inactive” in each case.
With `CC(CCc1ccc(O)cc1)NCC(O)c1ccc(O)cc1` (configuration not stated), the Potency in [2] was 6.74 µM (active). Besides, the Potency entry in [3] was “inactive”.
Turning to `S=C=Nc1ccc(N=C=S)cc1`, the Potency entry in [2] and in assay [3] was “inactive” in each case.
With `CCCc1ccc(C(=O)O)cc1`, the Potency result in [2] and in assay [3] was “inactive” throughout.
Regarding `COC(=O)c1ccccc1O`, the Potency result in [2] and in assay [3] was “inactive” throughout.
Turning to `OCCOCCOCCO`, the Potency entry in [2] and in assay [3] was “inactive” each time.
Take `FC(F)OC(Cl)C(F)(F)F` (configuration not stated): the Potency result in assay [2] and in [3] was “inactive” each time.
Take `C=CCCCCCCCCC(=O)OC`: the Potency result in assay [2] and in [3] was “inactive” in each case.
In the case of `Nc1nccs1`, the Potency entry in assay [2] and in assay [3] was “inactive” each time.
As to `NC(=S)N=Nc1ccc(NN=C(N)N)cc1`, the Potency in assay [2] is 10.7 µM (active); in assay [3], 15.1 µM (active). Besides, the molecule was classed as inactive in assay [9].
Turning to `CCCC(=O)O`, the Potency entry in assay [2] and in assay [3] was “inactive” throughout.
In the case of `O=P(O)(O)OP(=O)(O)O`, the Potency result in [2] was “inactive”.
For the molecule `O=C1CCC(=O)N1CO`, the Potency entry in [2] and in assay [3] was “inactive” throughout.
Turning to `CC(C)=CCC/C(C)=C/CC/C(C)=C/CC/C=C(\C)CC/C=C(\C)CCC=C(C)C`, the Potency entry in [2] is “inactive”.
Turning to `O=S(=O)(O)CCCS(=O)(=O)O`, the Potency result in [2] and in assay [3] was “inactive” throughout.
In the case of `O=C(OCc1ccccc1)c1cccnc1`, in assay [2], the Potency entry was “inactive”.
For the molecule `O=S(=O)(O)CC(S)CS` (configuration not stated), the Potency entry in [2] was “inactive”.
`C[C@H](CCCC(C)(C)O)[C@H]1CC[C@H]2[C@@H]3CC=C4C[C@@H](O)CC[C@]4(C)[C@H]3CC[C@]12C`: the Potency entry in assay [2] and in [3] was “inactive” throughout.
In the case of `CC1(O)CCC(C(C)(C)O)CC1` (configuration not stated), the Potency entry in assay [2] and in assay [3] was “inactive” throughout.
As for `CC(=O)Oc1cc(C(F)(F)F)ccc1C(=O)O`, the Potency result in assay [2] was “inactive”. In assay [9], the outcome was inactive.
With `CCN(CC)C(=O)c1cccnc1`, the Potency entry in [2] and in assay [3] was “inactive” throughout.
As to `Cc1ncc(C[n+]2csc(CCO)c2C)c(N)n1`, the Potency result in assay [2] and in assay [3] was “inactive” each time. The outcome in assay [9] was inactive.
With `C/C=C/C=C/C(=O)O`, the Potency result in assay [2] and in [3] was “inactive” throughout.
Consider `CCCCCCCCCCCCCCCCCC[N+](C)(C)CCC[Si](OC)(OC)OC`, for which, in assay [2], the Potency was 15.1 µM (active). In addition, the Potency result in assay [3] is “inactive”.
Taken in the same sequence, the figures for `CCC(O)c1ccccc1` (configuration not stated) were “inactive” and “inactive”.
Regarding `CC(C)[C@@H]1CC[C@@H](C)C[C@H]1OC(=O)c1ccccc1O`, the Potency entry in assay [2] and in assay [3] was “inactive” throughout.
Consider `C[C@H](O)CN(C)C`, for which the Potency result in assay [2] and in assay [3] was “inactive” in each case.
On to `N=C(N)n1cccn1`, for which the Potency entry in [2] and in assay [3] was “inactive” in each case. The outcome in [9] was inactive.
Take `CCCOc1cc(N)ccc1C(=O)OCCN(CC)CC`: the Potency in assay [2] is 3.38 µM (active).
On to `CC[C@H]1OC(=O)C[C@@H](O)[C@H](C)[C@@H](O[C@@H]2O[C@H](C)[C@@H](O[C@H]3C[C@@](C)(O)[C@@H](O)[C@H](C)O3)[C@H](N(C)C)[C@H]2O)[C@@H](CC=O)C[C@@H](C)C(=O)/C=C/C(C)=C/[C@@H]1CO[C@@H]1O[C@H](C)[C@@H](O)[C@@H](OC)[C@H]1OC`, for which the Potency entry in assay [2] and in [3] was “inactive” throughout.
Regarding `CO/N=C(\C(=O)N[C@@H]1C(=O)N2C(C(=O)O)=C(C[N+]3(C)CCCC3)CS[C@H]12)c1csc(N)n1`, the Potency entry in assay [2] and in assay [3] was “inactive” in each case.
Regarding `CC(CC=O)CCCC(C)(C)O` (configuration not stated), the Potency entry in assay [2] is “inactive”.
Take `CCC(Cc1c(I)cc(I)c(O)c1I)C(=O)O` (configuration not stated): in assay [2], the Potency result was “inactive”. Also, the Potency in [3] was 10.7 µM (active).
Consider `C=CC1=C(C(=O)O)N2C(=O)[C@@H](NC(=O)/C(=N\O)c3csc(N)n3)[C@H]2SC1` (stereo in doubt), for which the Potency entry in [2] and in assay [3] was “inactive” throughout. Also, the molecule was called inactive in assay [9].
For the molecule `c1ccc2ccccc2c1`, the Potency result in [2] and in assay [3] was “inactive” throughout.
